# The supplement of paper PMC12282887
# ± gives the standard deviation of the averaged measurements.
# Assays:
# Assay in all cases: promoter activity interaction Z-score (Lux/OD deviation from empty-vector control); higher = stronger promoter induction by the compound
# [1] = tested on: E. coli BW25113 ompFp lux reporter
# Procedure, shortened: (§1)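 E. coli BW25113 luxCDABE reporter strains grew at 37°C in 40 µl LB Lennox in 384-well plates, with OD600 and luminescence read every 30 min for 12 h. After integration over 0–8 h for wild type or 1–9 h for deletion strains, wells under 10% of the median growth value were removed. Each score is the Z-transformed residual of growth-normalised luminescence fitted against a control.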
# [2] = tested on: E. coli BW25113 robp lux reporter
# Procedure, shortened: as §1
# [3] = tested on: E. coli BW25113 soxSp lux reporter
# Procedure, shortened: as §1
# [4] = tested on: E. coli BW25113 tolCp lux reporter
# Procedure, shortened: as §1
# [5] = 1.9 µg/ml, genetic background: wild type
# [6] = 1.9 µg/ml, genetic background: ΔmarA
# [7] = 1.9 µg/ml, genetic background: Δrob
# [8] = 1.9 µg/ml, genetic background: ΔsoxS
# [9] = 3.7 µg/ml, genetic background: wild type
# [10] = 3.7 µg/ml, genetic background: ΔmarA
# [11] = 3.7 µg/ml, genetic background: Δrob
# [12] = 3.7 µg/ml, genetic background: ΔsoxS
# [13] = 0.47 µg/ml, genetic background: wild type
# [14] = 0.47 µg/ml, genetic background: ΔmarA
# [15] = 0.47 µg/ml, genetic background: Δrob
# [16] = 0.47 µg/ml, genetic background: ΔsoxS
# [17] = 0.93 µg/ml, genetic background: wild type
# [18] = 0.93 µg/ml, genetic background: ΔmarA
# [19] = 0.93 µg/ml, genetic background: Δrob
# [20] = 0.93 µg/ml, genetic background: ΔsoxS
compound,measurement,setting,value
CC1(C)S[C@@H]2[C@H](NC(=O)Cc3ccccc3)C(=O)N2[C@H]1C(=O)O [Penicillin G],promoter activity interaction Z-score,[1]; [5],-0.392 ± 0.093
same,promoter activity interaction Z-score,[1]; [6],0.0358 ± 0.0037
same,promoter activity interaction Z-score,[1]; [7],0.00513 ± 0.15
same,promoter activity interaction Z-score,[1]; [8],0.64 ± 0.076
same,promoter activity interaction Z-score,[1]; [9],0.719 ± 0.27
same,promoter activity interaction Z-score,[1]; [10],1.16 ± 0.19
same,promoter activity interaction Z-score,[1]; [11],1.35 ± 0.66
same,promoter activity interaction Z-score,[1]; [12],1.7 ± 0.7
same,promoter activity interaction Z-score,[2]; [13],0.349 ± 0.073
same,promoter activity interaction Z-score,[2]; [14],-0.4 ± 0.07
same,promoter activity interaction Z-score,[2]; [15],0.363 ± 0.43
same,promoter activity interaction Z-score,[2]; [16],0.277 ± 0.35
same,promoter activity interaction Z-score,[2]; [17],0.428 ± 0.22
same,promoter activity interaction Z-score,[2]; [18],0.187 ± 0.37
same,promoter activity interaction Z-score,[2]; [19],0.468 ± 0.14
same,promoter activity interaction Z-score,[2]; [20],1.15 ± 0.22
same,promoter activity interaction Z-score,[2]; [5],0.165 ± 0.58
same,promoter activity interaction Z-score,[2]; [6],0.313 ± 0.31
same,promoter activity interaction Z-score,[2]; [7],0.501 ± 0.075
same,promoter activity interaction Z-score,[2]; [8],1.21 ± 0.031
same,promoter activity interaction Z-score,[2]; [9],-0.01 ± 0.15
same,promoter activity interaction Z-score,[2]; [10],-0.105 ± 0.66
same,promoter activity interaction Z-score,[2]; [11],0.319 ± 0.12
same,promoter activity interaction Z-score,[2]; [12],0.575 ± 0.42
same,promoter activity interaction Z-score,[3]; [13],-0.0325 ± 0.0094
same,promoter activity interaction Z-score,[3]; [14],-0.123 ± 0.17
same,promoter activity interaction Z-score,[3]; [15],-0.201 ± 0.0035
same,promoter activity interaction Z-score,[3]; [16],0.0709 ± 0.024
same,promoter activity interaction Z-score,[3]; [17],-0.167 ± 0.16
same,promoter activity interaction Z-score,[3]; [18],0.103 ± 0.074
same,promoter activity interaction Z-score,[3]; [19],-0.163 ± 0.14
same,promoter activity interaction Z-score,[3]; [20],0.0504 ± 0.19
same,promoter activity interaction Z-score,[3]; [5],-0.132 ± 0.13
same,promoter activity interaction Z-score,[3]; [6],-0.0824 ± 0.12
same,promoter activity interaction Z-score,[3]; [7],-0.0996 ± 0.047
same,promoter activity interaction Z-score,[3]; [8],0.084 ± 0.14
same,promoter activity interaction Z-score,[3]; [9],-0.201 ± 0.12
same,promoter activity interaction Z-score,[3]; [10],0.0156 ± 0.13
same,promoter activity interaction Z-score,[3]; [11],-0.136 ± 0.17
same,promoter activity interaction Z-score,[3]; [12],-0.126 ± 0.39
same,promoter activity interaction Z-score,[4]; [13],-0.848 ± 1
same,promoter activity interaction Z-score,[4]; [14],-0.0171 ± 0.012
same,promoter activity interaction Z-score,[4]; [15],0.219 ± 0.5
same,promoter activity interaction Z-score,[4]; [16],0.375 ± 0.55
same,promoter activity interaction Z-score,[4]; [17],-0.35 ± 0.54
same,promoter activity interaction Z-score,[4]; [18],-0.485 ± 0.89
same,promoter activity interaction Z-score,[4]; [19],-0.163 ± 0.37
same,promoter activity interaction Z-score,[4]; [20],0.352 ± 0.23
same,promoter activity interaction Z-score,[4]; [5],-0.309 ± 1
same,promoter activity interaction Z-score,[4]; [6],-0.171 ± 0.9
same,promoter activity interaction Z-score,[4]; [7],-0.0507 ± 1.1
same,promoter activity interaction Z-score,[4]; [8],0.284 ± 0.24
same,promoter activity interaction Z-score,[4]; [9],-0.124 ± 0.38
same,promoter activity interaction Z-score,[4]; [10],-0.297 ± 0.25
same,promoter activity interaction Z-score,[4]; [11],-0.675 ± 1.1
same,promoter activity interaction Z-score,[4]; [12],0.109 ± 0.61
